Compound activity as filed in PubChem.
In the library only some 4% were active in any assay of this set; here they are far more common.
tim23-1 inh = tim23-1 yeast growth inhibition; AID 463212; inhibition, % at 20 µM; S. cerevisiae tim23-1 growth, BacTiter-Glo luminescence, 24 h; 330,000 compounds, 1.3% hits;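 active = growth inhibition of the mutant yeast at or above 50%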;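 note: temperature-sensitive mutant grown at 25 °C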
tim10-1 inh = tim10-1 yeast growth inhibition; S. cerevisiae tim10-1 ts strain growth, BacTiter-Glo, 24 h; 330,000 compounds, 2.2% hits; inhibition, % at 20 µM;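 active = inhibition of at least 40%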;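 note: mutant grown at 25 °C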
NLRP3 yeast inh = inhibitors of NALP3 inflammasome in yeast. inhibition, % at 10 µM. Yeast reconstituted NLRP3/ASC/caspase-1, beta-gal luminescence, 24 h. 330,000 compounds, 0.39% hits. AID 2825;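 active = inhibition of 50% or more; inactive = inhibition below 50%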
TIM10 inh = inhibits growth of TIM10 yeast strain | S. cerevisiae TIM10 strain growth, BacTiter-Glo luminescence, 24 h | inhibition, % at 10 µM | 330,000 compounds, 1.4% hits;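 active = inhibition of 40% or more at the single tested concentration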;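 note: wild-type TIM10 isogenic control strain grown at permissive 25 °C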
NALP1 yeast inh = inhibitors of NALP1 inflammasome in yeast; AID 2071; S. cerevisiae NALP1/ASC/caspase-1 growth, X-gal OD620, 72 h; 280,000 compounds, 0.61% hits; inhibition, % at 10 µM; in the data active = inhibition mostly above about 24%, no sharp cut-off; inactive = mostly below about 32%
NALP3 confirm = NALP3 inhibition confirmation in yeast; inhibition, % at 10 µM; AID 435006; 1,300 compounds, 81% hits; yeast expressing human NALP3, luminescence; shares compounds with NLRP3 yeast inh; in the data active = inhibition above about 48%
Casp1 ASC ctr = caspase-1-ASC yeast counter-screen hit; yeast expressing Caspase-1-ASC, luminescence counter screen; 1,000 compounds, 66% hits; inhibition, % at 10 µM; shares compounds with NLRP3 yeast inh; AID 488784
NALP3 yeast rt = yeast NALP3 inhibition, confirmed on retest. shares compounds with NLRP3 yeast inh. yeast expressing human NALP3, luminescence read-out. inhibition, % at 10 µM. 1,000 compounds, 53% hits. AID 488794
Large screens that a line does not name were inactive (follow-up assays come after a bar, where shown). Cut-off read from the data, not from the text of the source, unless noted: active = inhibition above about 50%; inactive = the rest.

CCc1sc(C(=O)N2CCc3ccccc32)cc1C	NLRP3 yeast inh 51.1 | NALP3 confirm inactive
Cc1ccc(NC(=O)c2nc(S(=O)(=O)Cc3ccccc3)ncc2Cl)cc1	NLRP3 yeast inh 55.2 | NALP3 confirm 68.2 | Casp1 ASC ctr inactive | NALP3 yeast rt 53.0
NCCNC[C@@H]1COC2(CCCCCCCCCCC2)O1	NLRP3 yeast inh 59 | NALP3 confirm 74
COCCn1c(-c2ccc3ccccc3c2)nc2c1c(=O)[nH]c(=O)n2CC(C)C	none
Cc1ccc(/C=N/NC(=O)c2cc(C)oc2C)cc1	NALP1 yeast inh 36
O=C(COc1ccc(F)cc1)Nc1cc(Cl)ccc1-n1cncn1	NLRP3 yeast inh 62.7 (no result: NALP1 yeast inh) | NALP3 confirm 69.7 | Casp1 ASC ctr 55.5 | NALP3 yeast rt inactive
CC(/C=N/Nc1nc(C)cc(=O)[nH]1)=C\c1ccccc1	none
c1ccc2c(c1)CCN(c1nc3cc4c(cc3s1)OCO4)C2	NLRP3 yeast inh 55.8 | NALP3 confirm 51.6 | Casp1 ASC ctr inactive | NALP3 yeast rt inactive
COC(=O)c1ccc(N2C(=O)CC(N(C)Cc3ccccc3)C2=O)cc1 (centres undefined)	none
O=C(O)C1CSC(c2ccc3c(c2)OCO3)N1 (centres undefined)	none (no result: NALP1 yeast inh)
CN(CC(=O)Nc1ccc(F)cc1)C(=O)CCc1ccccc1	none
CC1CN(S(=O)(=O)c2ccc(C(=O)N(C)C3CCCCC3)cc2)CC(C)O1 (centres undefined)	none (no result: NALP1 yeast inh)
Cc1ccc(OC(=S)Nc2ccc(O)cc2)cc1	NALP1 yeast inh 68.9
Cc1cc(C)cc(NC(=O)CC2Oc3ccc(C)cc3NC2=O)c1 (centres undefined)	none
Cc1sc2ncnc(NCC3(N4CCOCC4)CCCCC3)c2c1C	NALP1 yeast inh 44
COc1ccc2[nH]c3c(c2c1)CCN1C(=O)C(CC(=O)NCCC2=CCCCC2)C[C@H](C(=O)N2CCOCC2)[C@@]31C (some centres undefined)	none (no result: NLRP3 yeast inh, NALP1 yeast inh)
c1ccc2c(c1)CSc1ccccc1N2	NLRP3 yeast inh 53 (no result: NALP1 yeast inh) | NALP3 confirm inactive
Cc1ccc(S(=O)(=O)CC(=O)Nc2nc(C(C)(C)C)cs2)cc1	NLRP3 yeast inh 50.6 | NALP3 confirm 73.3 | Casp1 ASC ctr 60.6 | NALP3 yeast rt inactive
Cc1ccc(S(=O)(=O)CCC(=O)Nc2sccc2C(N)=O)cc1	none (no result: NALP1 yeast inh)
Cc1nc2cc(NC(=O)c3ccc(Br)s3)ccc2s1	NLRP3 yeast inh 51 | NALP3 confirm 69 | Casp1 ASC ctr inactive | NALP3 yeast rt inactive
Cn1nc(-c2ccc(Cl)cc2)cc1NC(=O)Nc1ccccc1	none
Brc1ccccc1OCCNCc1ccccc1	none
CCOc1ccccc1NC(=O)Cc1coc2ccc(C)cc12	NLRP3 yeast inh 63 | NALP3 confirm 76 | Casp1 ASC ctr 65 | NALP3 yeast rt 55
COc1ccc(C)cc1-n1nnnc1SCC1CCCCO1 (centres undefined)	NLRP3 yeast inh 53 | NALP3 confirm inactive
COCCN(C(=O)COC(=O)c1ccc(C=O)cc1)c1c(N)n(Cc2ccccc2)c(=O)[nH]c1=O	none
CCc1ccc(C(=O)NNc2cc(Cl)ccc2Cl)cc1	NLRP3 yeast inh 64.6 | NALP3 confirm 66.3 | Casp1 ASC ctr 61.0 | NALP3 yeast rt 59.7
Cc1cc(C)cc(OCC(=O)NCCc2nc3ccccc3[nH]2)c1	none
O=C(/C=C\c1ccccc1)Oc1cccc2cccnc12	NLRP3 yeast inh 52.9 | NALP3 confirm inactive | Casp1 ASC ctr inactive | NALP3 yeast rt inactive
COc1ccc(C2CC(c3ccccc3C(F)(F)F)=NN2c2ccc(S(N)(=O)=O)cc2)cc1 (centres undefined)	none (no result: NLRP3 yeast inh, NALP1 yeast inh)
O=C(NCCCN1CCOCC1)c1ccc(CS(=O)(=O)Cc2ccccc2Cl)o1	NALP1 yeast inh 29
C[C@]12CCC(=O)C[C@@H]1CC[C@@H]1[C@@H]2CC[C@]2(C)[C@@H](C(=O)COC(=O)CCC(=O)O)CC[C@@H]12	NLRP3 yeast inh 54.0 | NALP3 confirm 77.3 | Casp1 ASC ctr 50.7 | NALP3 yeast rt inactive
CC(C)[n+]1ccn(C2=C([O-])c3ccccc3C(=O)/C2=N\S(=O)(=O)c2ccccc2)c1	NALP1 yeast inh 35.6
O=C(NCCCN1CCN(CCCNC(=O)c2ccc3c(c2)OCO3)CC1)c1ccc2c(c1)OCO2	NALP1 yeast inh 28
CN(CCOc1ccc(Cl)cc1)C(=O)Cc1ccc(S(=O)(=O)N2CCOCC2)s1	none (no result: NALP1 yeast inh)
O=C(COC(=O)c1cccc2c1C(=O)c1ccccc1C2=O)NC1CCCCC1	none
Cc1ccc(C(=O)CCC(=O)Nc2ccccc2F)cc1	none
CC(C)(C)[C@H]1C=C(C(=O)Nc2ccccc2)O[C@@H](OCc2ccc(CO)cc2)C1	NLRP3 yeast inh 53.2 | NALP3 confirm 58.7 | Casp1 ASC ctr 61.4 | NALP3 yeast rt 52.9
Cc1cc(=O)oc2cc(OCC(=O)NCCc3nc4ccccc4[nH]3)ccc12	NALP1 yeast inh 38
Cc1ccc(CNC(=O)c2cccc(-n3cnnn3)c2)cc1	NALP1 yeast inh 42.9
Cc1cccc(NC(=O)C2CCCN2C(=O)Oc2ccccc2)c1 (centres undefined)	NALP1 yeast inh 45
CCCCN(C(=O)c1ccc(S(=O)(=O)N2CCC(C)CC2)cc1)C1CCS(=O)(=O)C1 (centres undefined)	none (no result: NALP1 yeast inh)
Cc1ccc(-c2cnn(-c3cccc(C(F)(F)F)c3)c2N)cc1	NLRP3 yeast inh 57 | NALP3 confirm 66 | Casp1 ASC ctr inactive | NALP3 yeast rt inactive
O=C(NCc1ccc2c(c1)OCO2)C1CCC(CNS(=O)(=O)c2ccc(Cl)cc2)CC1 (centres undefined)	none
COc1ccc(/C=N/NC(=O)CC(=O)NCc2cccnc2)c(OC)c1	none (no result: NALP1 yeast inh)
CC[C@@H]1CC=C[C@H]2[C@H]1C(=O)N(Cc1ccccc1)[C@H]2c1ccc(C(F)(F)F)cc1	none
CC1(C)c2[nH]c3ccccc3c2C[C@H]2C(=O)N(Cc3ccccc3F)C(=O)N21	none (no result: NALP1 yeast inh)
O=C(C/C=N/OCc1ccc(Cl)cc1Cl)c1ccccc1	none
CCN1/C(=C/C=C/C=C/C=C/c2sc3ccccc3[n+]2CC)Sc2ccccc21	NALP1 yeast inh 39.3
CCCCNC(=O)Oc1c(Br)cc2sc(=O)oc2c1Br	NLRP3 yeast inh 72.2 (no result: NALP1 yeast inh) | NALP3 confirm 62.1
O=S(=O)(/N=C(\Sc1ccccc1)c1ccccc1)c1ccc(Cl)cc1	none
COc1ccc(Cc2nc3ccc(C(=O)NC(C)c4cnn(C)c4)cc3o2)cc1 (centres undefined)	none
CSCCC(NC(=O)c1ccccc1Br)C(=O)NCC(c1ccco1)N1CCCCC1 (centres undefined)	none (no result: NALP1 yeast inh)
CCc1ccc(C2NC(C(=O)O)CS2)cc1 (centres undefined)	NALP1 yeast inh 50.1 (no result: tim23-1 inh, tim10-1 inh, NLRP3 yeast inh, TIM10 inh)
O=S(=O)(NCC1CCN(Cc2ccccc2)CC1)c1ccccc1C(F)(F)F	none
NC(=O)C1CCN(C(=O)C2CC(=O)N(Cc3ccccc3)C2)CC1 (centres undefined)	none (no result: NALP1 yeast inh)
CN1CCc2nc3ccc(Cl)cc3c(-c3ccccc3Cl)c2C1	NLRP3 yeast inh 56.8 | NALP3 confirm 57.5 | Casp1 ASC ctr inactive | NALP3 yeast rt inactive
Cc1ccc(S(=O)(=O)NCC2CCC(C(=O)NCc3ccc4c(c3)OCO4)CC2)cc1 (centres undefined)	NALP1 yeast inh 41.4
COc1ccc(CCNC(=O)c2ccc3c(c2)N(Cc2ccc(F)cc2)CCS3)c(OC)c1	none
Cc1ccc(S(=O)(=O)N(C)C)cc1NC(=O)COC(=O)Cc1ccsc1	none (no result: NALP1 yeast inh)
CN1c2ccccc2Sc2cc(N)ccc21	NLRP3 yeast inh 64.3, NALP1 yeast inh 51.8 | NALP3 confirm inactive | Casp1 ASC ctr 73.6 | NALP3 yeast rt 61.1
Cc1ccc(NC(=O)CCS(=O)(=O)c2cccc3nonc23)cc1	none
